In PubChem BioAssay AID1875 (Broad Institute, 2009):
Among all 300,000 compounds or so, about 65 (0.02%) were called active. The sample holds actives, similar compounds and a random draw of the others, so the mix is not that of the screen. Unmarked numbers belong to inactive results.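 How the source made its calls: active means lowest replicate activity score at least 50, where 100 means six control SD above control mean; inconclusive means lowest score under 50 but half or more replicates reach 50; inactive means the rest.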

Experiment: polyadenylation inhibitors in yeast reporter cells, primary screen, luminescence, S. cerevisiae (AID 1875);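 further: yeast exposed to compound for 9 h at 30 °C; higher score means more reporter readthrough which indicates perturbed polyadenylation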
Settings: S. cerevisiae SKY197-pL101 polyadenylation reporter, beta-gal luminescence; at 12 µM; active compounds read high; efflux-impaired pdr1/pdr3 knockout yeast; score 100 = 6 SD above DMSO

Structure (SMILES) | activity score
CCN(CC)c1ccc(C(=O)Nn2c(C)nc3ccccc3c2=O)cc1 | -0.748%
COc1ccc(NC(=O)C/C(C)=N/NC(=O)c2cnccn2)cc1Cl | 4.46%
O=C(COC(=O)Cc1ccccc1F)NNC(=O)c1ccc(Cl)cc1 | 0.16%
COCCNC(=S)N1CCN(C)CC1 | -14.8%
Cc1[nH]n(C(N)=S)c(=O)c1N=Nc1ccc(Cl)cc1Cl | -14.2%
O=C(NCCS(=O)(=O)N1CCN(c2ccccc2F)CC1)c1ccc(Br)o1 | 1.43%
COc1ccc(/C=C2\SC(=S)N(CCC(=O)Nc3ccccn3)C2=O)cc1OC | 14.3%
COc1cc(NS(=O)(=O)c2ccc(NC(=O)c3ccc([N+](=O)[O-])cc3)cc2)ncn1 | -0.0482%
COc1ccc(NC(=O)COc2ccc(C(=O)c3ccc(F)cc3)cc2)cc1S(N)(=O)=O | 7.67%
COc1cc(CNc2ncn[nH]2)ccc1OCc1ccccc1C | 5.71%
CSc1ncc(C(=O)Nc2ccc(C)cc2C)c(C)n1 | 2.7%
C/C(CC(=O)Nc1ccc(N(C)C)cc1)=N\NC(=O)c1ccccc1F | -2.05%
O=C1C2C3C=CC(C3)C2C(=O)N1c1ccc(S(=O)(=O)Nc2nccs2)cc1 (stereo not drawn) | -1.69%
O=C(NN1C(=O)C2C3C=CC(O3)C2C1=O)c1ccncc1 (stereo not drawn) | 2.42%
N#C/C=C\Oc1ccc(Cl)cc1N | -86.8%
CC(/C=C/C1(O)C(C)CC(=O)CC1(C)C)OC1OC(CO)C(O)C(O)C1O (stereo not drawn) | 14.6%
COc1ccc(C(CNC(=O)c2ccc(S(=O)(=O)Nc3ccccc3F)cc2)N(C)C)cc1 (stereo not drawn) | 4.77%
O=C(c1[nH]ncc1-c1ccc(Cl)cc1)C1CO1 (stereo not drawn) | 19.5%
Cc1ccn2c(=O)nc(SCC(=O)NCc3ccc4c(c3)OCO4)nc2c1 | 17.3%
O=C(NC1CC1)C(Cc1ccccc1)NS(=O)(=O)c1ccccc1F (stereo not drawn) | 2.29%
CCn1c(CC(=O)Nc2ccccc2C)nnc1SCC(=O)NC1=NCCS1 | -11.9%
C=CCN1C(=O)C2(OCCCO2)c2cccc(Cl)c21 | -10.9%

Structure (SMILES) | activity score
COc1ccc(C(=O)N(Cc2ccccc2)c2ccc(C)cc2)cc1S(=O)(=O)N1CCOCC1 | -2.8%
CCOc1ccc(N2CC(C(=O)NCc3ccccn3)CC2=O)cc1 (stereo not drawn) | 9.19%
CCN(CC)CC(=O)Nc1nn(-c2ccccc2)nc1C(N)=O | 3.8%
CCn1c(Cc2ccc(OC)cc2)nnc1SCC(=O)Nc1ccc(N2CCOCC2)cc1 | -14.5%
O=C1N(Cc2ccc3c(c2)OCO3)c2ccccc2C1(O)c1c[nH]c2ccccc12 (stereo not drawn) | -1.62%
COc1cc(NC(=O)c2cncc(-c3ccc(C#N)cc3)c2)cc(C(=O)Nc2cccc(C(F)(F)F)c2)c1 | -7.7%
C#CCOCCOCCOCCNc1nc(N2CCN(C(=O)C([C@@H](C)CC)n3cc(C(N)COC(=O)C(F)(F)F)nn3)CC2)nc(N2CCN(C(=O)[C@H](CCCCN)n3cc(C(N)CC(C)C)nn3)CC2)n1 (stereo partly drawn) | -6.03%
CC(C)C1Nc2c(C(=O)O)cccc2C(Nc2ccccc2C(=O)O)C1(C)C (stereo not drawn) | 12.3%
COc1ccc(CNC(=O)c2ccc(Br)s2)cc1OC | 6.38%
CCCCn1c(N)c(N(CCOC)C(=O)CSCC(=O)Nc2cccc(C)c2)c(=O)[nH]c1=O | 10.8%
Clc1ccc(-c2nnc(-c3ccccc3)nc2N2CCSCC2)cc1 | -11%
Cc1cc(C)c(OCC(=O)N(Cc2cccs2)C2CCS(=O)(=O)C2)c(C)c1 (stereo not drawn) | 21.1%
CN(C)Cc1ccccc1C1(O)c2ccccc2CSc2ccccc21 (stereo not drawn) | -2.69%
Cc1c(NS(=O)(=O)c2ccc(NC3CCCC3)c([N+](=O)[O-])c2)c(=O)n(-c2ccccc2)n1C | 0.246%
S=c1[nH]cc(-c2ccc(Cl)cc2)n1-c1ccccc1 | -13.1%
CC1CN(C(=O)COC(=O)c2cccc(NS(=O)(=O)c3ccccc3)c2)CC(C)O1 (stereo not drawn) | 2%
Cc1ccc(C)c(N2CCN(C(=O)CCCCCn3c(=S)[nH]c4ccc(N5CCOCC5)cc4c3=O)CC2)c1 | 13.3%
Cc1ccc2nsnc2c1S(=O)(=O)N1CCCC1C(=O)O (stereo not drawn) | 12.1%
CC(=O)NC(Cc1ccc(F)c(F)c1)C(=O)NC1CCN(c2nnnn2-c2ccccc2)CC1 (stereo not drawn) | -5.96%
CCOc1ccccc1OCCCNCc1ccccc1 | 14.2%
COc1ccccc1N1CCN(C(=O)c2cc(=O)c3cc(C)cc(C)c3o2)CC1 | -11.1%
Brc1ccccc1/C=N/Nc1nc2ccccc2o1 | -16.6%

Structure (SMILES) | activity score
Cc1ccc(CNC(=O)Cn2c(=O)c3sccc3n(Cc3cccc([N+](=O)[O-])c3)c2=O)cc1 | -7.25%
O=C(NCCCn1ccnc1)/C(=C\c1ccccc1F)NC(=O)c1ccccc1 | 11.1%
CC(C)Cc1nn2c(=O)cc(O)nc2s1 | 4.85%
NC(=O)c1oc2ccccc2c1NC(=O)CS(=O)(=O)c1ccccc1 | 13.3%
Cc1ccc(NC(=O)C(=O)NCC2CCN(C(=O)c3cccc([N+](=O)[O-])c3)CC2)cc1 | 15.6%
Cc1ccc(Cl)cc1N1CCN(C(=O)c2cccc3c(=O)c(C)c(-c4ccccc4)oc23)CC1 | 5.32%
Cc1c(Nc2nc3ccccc3nc2NS(=O)(=O)c2cccs2)c(=O)n(-c2ccccc2)n1C | -9.51%
Cc1ccc(NC(=O)c2sc3nc(N)c(C#N)cc3c2N)cc1 | 55.3% (active)
CC(=O)Nc1ccc(NC(=O)[C@@H](NC(=O)c2cccc(C)c2)C(C)C)cc1 | -9.42%
Cc1ccc(-n2nc(N)c3c(=O)oc(N(C)C)nc32)cc1 | -13.9%
Cc1cccn2c(CN(C)C3CCCc4ccccc43)c(C(=O)N3CCOCC3)nc12 (stereo not drawn) | 10.7%
COc1ccc(/C=N/Nc2nc(-c3ccc(C)cc3)c(C#N)c(=O)[nH]2)cc1 | -16.1%
Cc1ccc(NC(=O)CN2CCc3ccccc3C2)cc1C | -2.27%
O=C(CCCCCn1c(=S)[nH]c2ccsc2c1=O)NC1CCCCC1 | -14.5%
O=S(=O)(NCCc1ccc(Cl)cc1)c1cccs1 | 14.8%
COc1ccc(-n2c(O)c(C=NCC(c3ccco3)N3CCCC3)c3ccccc3c2=O)cc1OC (stereo not drawn) | 6.18%
COC(=O)c1ccc(SCc2ccccc2)nc1 | 5.84%
CC(=O)Nc1ccc(NC(=O)CS(=O)(=O)c2cn(CC(=O)N3CCCCC3)c3ccccc23)cc1 | 4.41%
Cc1ccc(-c2cc(C(=O)NCc3cn(C)nc3C)c3cc(Br)ccc3n2)cc1 | 2.61%
COc1ccc(Cl)cc1NC(=O)Cn1nc(-c2ccc(C)cc2)n(C)c1=S | -3.37%
CCc1ccc(-c2nn(-c3ccccc3)cc2CSC(=N)N)cc1 | 0.301%
O=C1CSc2ccc(S(=O)(=O)NCc3ccccc3)cc2N1 | 3.02%

Structure (SMILES) | activity score
COc1cccc(COC(=O)C2CCN(S(=O)(=O)c3ccc(Cl)cc3)CC2)c1OC | 10.3%
O=C(NCc1ccccc1Cl)NC(=O)c1csc([N+](=O)[O-])c1 | 8.38%
CCOC(=O)CNC(=O)CSc1ccc2nnc(-c3cccnc3)n2n1 | 7.59%
COCc1[nH][nH]c(=O)c1C=Nc1ccc(F)cc1F | -2.51%
Cc1ccc(C(=O)N/C(=C\c2cn(C)c3ccccc23)C(=O)N2CCN(C)CC2)cc1 | -4.13%
CC(OC(=O)CNC(=O)c1ccco1)C(=O)Nc1ccc(Cl)cn1 (stereo not drawn) | -11.7%
COc1ccc(C(=O)C2CCCN(C(=O)c3cc4nc(C)cc(C)n4n3)C2)cc1F (stereo not drawn) | 4.72%
COc1cc(/C=C/C(=O)OCC(=O)NC(=O)NCc2ccccc2)ccc1OCC#N | -0.558%
COc1ccc2oc(=N)c(C(=O)Nc3ccc(Br)cc3)cc2c1 | 0.299%
O=C(c1snnc1-c1ccccc1)N1CCOCC1 | 18.7%
CCc1noc(C)c1C(=O)Oc1ccc(N(C)S(=O)(=O)c2ccc(C)c(C)c2)cc1 | 0.103%
Cc1ccc(S(=O)(=O)C2C(=O)NC3(C)CC2c2ccccc2O3)cc1 (stereo not drawn) | 1.24%
COc1ccc(CCN(C)C(=O)C23CC4CC(CC(Cl)(C4)C2)C3)cc1OC | 5.22%
Cc1c(S(=O)(=O)N2CC(C)CC(C)C2)c(=O)n(C)c(=O)n1C (stereo not drawn) | 11.6%
O=C(NC(Cc1ccccc1)C(=O)N1CCCC(C(F)(F)F)C1)c1ccccc1 (stereo not drawn) | 5.98%
CC(=O)c1ccc(S(=O)(=O)N2CCN(c3nc4c(C)c(C)ccc4cc3C#N)CC2)cc1 | 13.6%
CN(Cc1nc(-c2cnccn2)no1)Cc1n[nH]c2c1CCCCC2 | -15.8%
O=C(Nc1ccccc1N1CCOCC1)c1ccc(OCc2cscn2)cc1 | 3%
O=C(NCc1ccccc1)C1=C[C@@H](c2ccc(C(F)(F)F)cc2)C[C@@H](OCc2ccc(CO)cc2)O1 | 4.63%
CCOC(=O)N1CCN(CC(=O)n2c(C)c(C)c3ccccc32)CC1 | -9.64%
CN(CCO)c1ccc(/C=N/Nc2nncc3ccccc23)cc1 | -9.02%
CC1CCN(CCCn2c(SCC(=O)NC3CCCC3)nc3ccccc3c2=O)CC1 | -3.59%
